Data published in PMC5540273 (PLoS ONE, 2017).

system: ANKK1; settings: concentration: 1 μM, replicates: in singlicate; n = 1
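Also: KINOMEscan kinase panel screen.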

Row | SMILES | %Inh [%]
1 | N#Cc1ccc(Oc2ccc(Nc3ncnc4cc[nH]c34)cc2Cl)cc1 | 28
2 | Cc1cc(N2CCC(NS(=O)(=O)c3ccc(F)cc3)CC2)nc(Nc2cccc(C#N)c2)n1.O=C(O)C(F)(F)F [GSK1653537] | 3
3 | O=C(NCCCN1CCCC1=O)c1cnc(NCc2cc(Cl)ccc2Cl)nc1NC1CCNCC1 | 0
4 | c1ccc(-c2ccc3c(-c4ccnc(Nc5ccc6c(c5)OCCO6)n4)cnn3n2)cc1 [GW818941] | 4
5 | CNc1nccc(-c2c(-c3ccc(F)cc3)ncn2CCCN2CCOCC2)n1 [SB-222516] | 39
6 | C[C@@H]1CCN(C(=O)CO)C[C@@H]1N(C)c1ncnc2[nH]ccc12 | 0
7 | Cn1ccc2ncnc(Oc3ccc(NC(=O)Nc4cccnc4)c(Cl)c3)c21 | 0
8 | O=C(c1ccc(-c2cc(-c3c[nH]nc3-c3ccccn3)ccn2)cc1)N1CCCC1 [GW792479] | 0
9 | O=C(Nc1n[nH]c2nc(-c3ccco3)c(Br)cc12)c1ccc(CN2CCCC2)cc1.O=C(O)[C@H](O)[C@@H](O)C(=O)O [SB-742352] | 0
10 | Nc1n[nH]c2nnc(-c3ccccc3)cc12 [SB-517389] | 0
11 | Oc1ccc2ncnc(Nc3ccc(OCc4ccccc4)cc3)c2c1 [GI262866] | 0
12 | O=C(CCO)NCCn1ccc2ncnc(Nc3ccc(Oc4cccc(C(F)(F)F)c4)c(Cl)c3)c21 | 0
13 | Nc1nc(-c2cccnc2)c(-c2ccnc3ccccc23)s1 [GW684083] | 5
14 | COc1ccc(Nc2nccc(N3CCC(NC(=O)c4cccc(NC(C)=O)c4)C3)n2)cc1 (stereo not drawn) [GSK1379732] | 11
15 | CC(=O)Nc1n[nH]c2ncc(-c3ccccc3)cc12 [SB-548492] | 20
16 | COc1ccc(Nc2nccc(N3CCC(NC(=O)Nc4ccc5c(c4)OCO5)C3)n2)cc1 (stereo not drawn) [GSK1379745] | 2
17 | CCCc1ccc(S(=O)(=O)NC2CCN(c3ccnc(Nc4ccc(OC)cc4)n3)C2)cc1 (stereo not drawn) [GSK1379737] | 0
18 | Nc1nccc2scc(-c3ccc4c(c3)CCN4C(=O)Cc3cc(F)ccc3F)c12 [GSK2587663] | 1

Row | SMILES | %Inh [%]
19 | CS(=O)(=O)CCNCc1nc(-c2ccc3ncnc(Nc4ccc(OCc5cccc(F)c5)c(Cl)c4)c3c2)cs1.Cl [GW583340] | 0
20 | COc1ccc(NC(=O)Nc2ccc(C)c(-c3ccc(C(=O)Nc4ccncc4)cc3)c2)cc1 [GSK1398475] | 10
21 | FC(F)(F)c1cc(Nc2nccc(-c3c(-c4ccc(Cl)cc4)nn4ncccc34)n2)ccc1Cl [GW829351] | 0
22 | Cl.Cl.c1ccc(-c2cc3ccncc3cc2OC2CCNCC2)cc1 [GSK1122999] | 0
23 | Nc1nc(-c2ccc3c(N)n[nH]c3c2)cc(N2CCCCC2)n1 [GSK2228768] | 3
24 | COc1cc2c(Nc3cccc(NC(=O)c4ccccc4)c3)ncnc2cc1OCCCN1CCOCC1 [GSK223810] | 16
25 | Clc1cccc(-c2nc(Nc3ccncc3)c3ccccc3n2)c1 [GW873004] | 0
26 | CSc1ccc(NC2=C(c3ccccc3Cl)C(=O)NC2=O)cc1 [SB-342411] | 20
27 | O=C(Nc1ccccc1F)NC1CCN(c2ccnc(Nc3ccc(F)cc3)n2)C1 (stereo not drawn) [GSK1379722] | 0
28 | Cc1ccc(NC(=O)c2cccc(C#N)c2)cc1-c1ccc(C(=O)Nc2ccncc2)cc1 [GSK1398463] | 0
29 | Nc1nc(-c2ccc3c(N)n[nH]c3c2)cc(N2CCC[C@@H](C(=O)Nc3ccccc3)C2)n1.O=C(O)C(F)(F)F.O=C(O)C(F)(F)F [GSK2288359] | 12
30 | CCc1nc(-c2cccc(C)c2)c(-c2ccnc(NC(=O)c3ccccc3)c2)s1 | 0
31 | Cl.Fc1ccccc1COc1ccc(Nc2ncnc3ccc(-c4nnc(C(F)(F)F)o4)cc23)cc1Cl [GW424170] | 0
32 | Clc1cc(Nc2ncnc3cc[nH]c23)ccc1OCc1ccccn1 | 20
33 | CC(C)N1CCC(n2cnc(-c3ccc(F)cc3)c2-c2ccnc(N)n2)CC1 [SB-223132] | 0
34 | COC(=O)c1cccc(NC(=O)NCCNc2ccnc(Nc3ccc(F)cc3)n2)c1 [GSK1379883] | 1
35 | Cc1ccc(C)c(NC(=O)NCCNc2ccnc(Nc3ccc(F)cc3)n2)c1 [GSK1379878] | 5
36 | CCC(CC)(CC)n1cnc2c(N)ncnc21 [SKF-97620] | 17

system: T1, ARK5; settings: concentration: 1 μM, replicates: in singlicate; n = 1
T1 construct: gene NUAK1

Row | SMILES | %Inh [%]
37 | N#Cc1ccc(Oc2ccc(Nc3ncnc4cc[nH]c34)cc2Cl)cc1 | 10
38 | Cc1cc(N2CCC(NS(=O)(=O)c3ccc(F)cc3)CC2)nc(Nc2cccc(C#N)c2)n1.O=C(O)C(F)(F)F [GSK1653537] | 15
39 | O=C(NCCCN1CCCC1=O)c1cnc(NCc2cc(Cl)ccc2Cl)nc1NC1CCNCC1 | 0
40 | c1ccc(-c2ccc3c(-c4ccnc(Nc5ccc6c(c5)OCCO6)n4)cnn3n2)cc1 [GW818941] | 15
41 | CNc1nccc(-c2c(-c3ccc(F)cc3)ncn2CCCN2CCOCC2)n1 [SB-222516] | 0
42 | C[C@@H]1CCN(C(=O)CO)C[C@@H]1N(C)c1ncnc2[nH]ccc12 | 0
43 | Cn1ccc2ncnc(Oc3ccc(NC(=O)Nc4cccnc4)c(Cl)c3)c21 | 3
44 | O=C(c1ccc(-c2cc(-c3c[nH]nc3-c3ccccn3)ccn2)cc1)N1CCCC1 [GW792479] | 0
45 | O=C(Nc1n[nH]c2nc(-c3ccco3)c(Br)cc12)c1ccc(CN2CCCC2)cc1.O=C(O)[C@H](O)[C@@H](O)C(=O)O [SB-742352] | 0
46 | Nc1n[nH]c2nnc(-c3ccccc3)cc12 [SB-517389] | 1
47 | Oc1ccc2ncnc(Nc3ccc(OCc4ccccc4)cc3)c2c1 [GI262866] | 15
48 | O=C(CCO)NCCn1ccc2ncnc(Nc3ccc(Oc4cccc(C(F)(F)F)c4)c(Cl)c3)c21 | 0
49 | Nc1nc(-c2cccnc2)c(-c2ccnc3ccccc23)s1 [GW684083] | 0
50 | COc1ccc(Nc2nccc(N3CCC(NC(=O)c4cccc(NC(C)=O)c4)C3)n2)cc1 (stereo not drawn) [GSK1379732] | 9
51 | CC(=O)Nc1n[nH]c2ncc(-c3ccccc3)cc12 [SB-548492] | 0
52 | COc1ccc(Nc2nccc(N3CCC(NC(=O)Nc4ccc5c(c4)OCO5)C3)n2)cc1 (stereo not drawn) [GSK1379745] | 9
53 | CCCc1ccc(S(=O)(=O)NC2CCN(c3ccnc(Nc4ccc(OC)cc4)n3)C2)cc1 (stereo not drawn) [GSK1379737] | 0
54 | Nc1nccc2scc(-c3ccc4c(c3)CCN4C(=O)Cc3cc(F)ccc3F)c12 [GSK2587663] | 0

Row | SMILES | %Inh [%]
55 | CS(=O)(=O)CCNCc1nc(-c2ccc3ncnc(Nc4ccc(OCc5cccc(F)c5)c(Cl)c4)c3c2)cs1.Cl [GW583340] | 11
56 | COc1ccc(NC(=O)Nc2ccc(C)c(-c3ccc(C(=O)Nc4ccncc4)cc3)c2)cc1 [GSK1398475] | 0
57 | FC(F)(F)c1cc(Nc2nccc(-c3c(-c4ccc(Cl)cc4)nn4ncccc34)n2)ccc1Cl [GW829351] | 0
58 | Cl.Cl.c1ccc(-c2cc3ccncc3cc2OC2CCNCC2)cc1 [GSK1122999] | 13
59 | Nc1nc(-c2ccc3c(N)n[nH]c3c2)cc(N2CCCCC2)n1 [GSK2228768] | 0
60 | COc1cc2c(Nc3cccc(NC(=O)c4ccccc4)c3)ncnc2cc1OCCCN1CCOCC1 [GSK223810] | 0
61 | Clc1cccc(-c2nc(Nc3ccncc3)c3ccccc3n2)c1 [GW873004] | 0
62 | CSc1ccc(NC2=C(c3ccccc3Cl)C(=O)NC2=O)cc1 [SB-342411] | 0
63 | O=C(Nc1ccccc1F)NC1CCN(c2ccnc(Nc3ccc(F)cc3)n2)C1 (stereo not drawn) [GSK1379722] | 12
64 | Cc1ccc(NC(=O)c2cccc(C#N)c2)cc1-c1ccc(C(=O)Nc2ccncc2)cc1 [GSK1398463] | 33
65 | Nc1nc(-c2ccc3c(N)n[nH]c3c2)cc(N2CCC[C@@H](C(=O)Nc3ccccc3)C2)n1.O=C(O)C(F)(F)F.O=C(O)C(F)(F)F [GSK2288359] | 0
66 | CCc1nc(-c2cccc(C)c2)c(-c2ccnc(NC(=O)c3ccccc3)c2)s1 | 0
67 | Cl.Fc1ccccc1COc1ccc(Nc2ncnc3ccc(-c4nnc(C(F)(F)F)o4)cc23)cc1Cl [GW424170] | 0
68 | Clc1cc(Nc2ncnc3cc[nH]c23)ccc1OCc1ccccn1 | 0
69 | CC(C)N1CCC(n2cnc(-c3ccc(F)cc3)c2-c2ccnc(N)n2)CC1 [SB-223132] | 0
70 | COC(=O)c1cccc(NC(=O)NCCNc2ccnc(Nc3ccc(F)cc3)n2)c1 [GSK1379883] | 0
71 | Cc1ccc(C)c(NC(=O)NCCNc2ccnc(Nc3ccc(F)cc3)n2)c1 [GSK1379878] | 0
72 | CCC(CC)(CC)n1cnc2c(N)ncnc21 [SKF-97620] | 0
